Pf apPOL inh: Pf-apPOL DNA polymerase inhibition; AID 1794808; hit rate 0.25% among 210,000; inhibition, % at 10 µM; Recombinant Pf-apPOL, molecular beacon fluorescence, 1.5 h
mHTT-CaM PPI inh: inhibitors of human mutant huntingtin-calmodulin interaction. hit rate 3.6% among 190,000. inhibition, % at 15 µM. AlphaScreen His-mHTT/GST-CaM binding, luminescence
Numbers stand for hits; – = inactive; · = no result given; ! = not active in a repeat. Compounds with a hit are over-represented: about 3.5% of the library has one in this group of screens. Cut-off read from the data, not from the text of the source: active = inhibition above about 50%; inactive = the rest.

SMILES	Pf apPOL inh	mHTT-CaM PPI inh
CCN(Cc1ccccc1)c1cc2c(c3c1ccn3C)C1CCC2O1 (stereo unspecified)	–	–
COc1ccc(Cl)cc1NC(=O)c1c(NCc2cccnc2)sc2c1CCC(C)C2 (stereo unspecified)	–	78
COc1ccccc1-c1cc(C(=O)NCc2ccccn2)n(C)n1	–	100
O=C(CCC(=O)N1CC2CCCN2c2ccccc21)NCCN1CCCC1 (stereo unspecified)	–	68.3
O=C1CSC(c2ccccc2)N1c1ccc(Oc2ccccc2)cc1 (stereo unspecified)	–	78
CCCCNC(=O)CN1C(=O)/C(=C/c2ccc(C(F)(F)F)cc2)Sc2ccccc21	–	–
Cn1ccc2c(N3CCCCCCC3)cc3c(c21)C1CCC3O1 (stereo unspecified)	–	70.7
COc1ccc(C2=NN3C(C2)c2cc(OC)ccc2OC32CCCCC2)cc1 (stereo unspecified)	–	60.0
COc1ccc(N2CC(C(=O)N3CCn4c(nc5ccccc54)C3)CC2=O)cc1 (stereo unspecified)	–	–
O=C(Nc1cc(F)c2[nH]c(=O)ccc2c1)c1ccc(F)cc1	–	–
CCCN1C(=O)Cc2cc(C(=O)N3CCN(c4ccccc4)CC3)ccc21	–	51
O=C(O)/C(=C\c1ccco1)NC(=O)c1ccc(Cl)cc1Cl	–	–
COc1ccc(-c2n[nH]c3c2C(c2ccc(OC)cc2)N(c2ccccc2)C3=O)cc1 (stereo unspecified)	–	–
O=C(CN1CCN(c2ccccn2)CC1)Nc1ccc(Cl)c(C(F)(F)F)c1	–	–
Cc1ccc(CN2CCc3nc(Nc4ccc5c(c4)OCO5)ncc3C2)cc1	–	–
Cc1cc(/C=C2\NC(=O)NC2=O)c(C)n1-c1cccc(I)c1	–	91
CCCOc1ccc(/C=C(\C#N)c2nc3ccccc3n2C)cc1OC	–	–
CC(C)CC(C(=O)Nc1nc2ccccc2s1)N1C(=O)c2ccccc2C1=O (stereo unspecified)	–	99.0
N#Cc1ccc(Br)o1	·	–
O=C1[C@H](Cc2ccccc2)NC/C=C\C[C@H](c2ccc(Cl)cc2)N1Cc1ccc(Cl)cc1	–	99
CCC(=O)N(C)CC(=O)N1N=C(c2ccc(C)c(C)c2)CC1c1ccc(F)cc1 (stereo unspecified)	–	71.5
O=C(/C=C/c1ccccc1)Nc1c2c(nn1-c1ccc(Cl)cc1)CSC2	–	56
N#C/C(=C\c1ccc([N+](=O)[O-])cc1)c1nc(C2CC2)cs1	55.4	–
O=[N+]([O-])c1cccc(CSc2ccc3nnc(-c4ccccn4)n3n2)c1	–	98
COc1ccc(C(CC(=O)N2CCN(c3ccccc3)CC2)c2c(OC)cc(OC)c3ccc(=O)oc23)cc1 (stereo unspecified)	–	55.8
SMILES	Pf apPOL inh	mHTT-CaM PPI inh
O=C(CSc1nc2ccccc2o1)N1CCc2ccccc21	–	–
O=C1CC(N2CCN(C/C=C/c3ccccc3)CC2)C(=O)N1c1ccc(Cl)cc1 (stereo unspecified)	–	–
CC(=O)N(C)CC(=O)N1N=C(c2ccc(C)c(C)c2)CC1c1ccc(F)cc1 (stereo unspecified)	–	–
N#CC1=C(N)Oc2n[nH]c(-c3cccs3)c2C1c1ccc([N+](=O)[O-])s1 (stereo unspecified)	–	55
COc1cccc(/C=C2/SC(N3CCN(Cc4ccccc4)CC3)=NC2=O)c1OC	–	–
c1ccc(CNc2nc(-c3ccccc3)[n+](-c3ccccc3)s2)cc1	–	84
Cc1ccc(C(NC(=O)C(C)C)c2cc(Cl)c3cccnc3c2O)cc1 (stereo unspecified)	–	–
O=C(O)c1nc(-c2ccc([N+](=O)[O-])cc2)nc2ccccc12	–	–
O=C(NCC1CCN(Cc2ccco2)CC1)Nc1cccs1	–	–
COc1ccc(NC(=O)N2CCc3c(c(COCc4ccc(Cl)cc4)nn3C)C2)cc1	–	58
O=C(Nc1c2c(nn1-c1ccc(Cl)cc1)CSC2)c1cccs1	–	50
c1ccc(-c2nc(SCC3COc4ccccc4O3)oc2-c2ccccc2)cc1 (stereo unspecified)	·	–
COc1ccccc1N1CCN(S(=O)(=O)c2ccc3[nH]c4c(c3c2)CCCC4)CC1	–	50
O=C(Nc1cccc2cccnc12)c1ccccc1O	–	–
Cc1nc2c(ccc3nc(NC(=O)c4ccc(Cl)s4)sc32)s1	–	–
CC(=O)NC1(C(F)(F)F)NC(=O)N(Cc2ccco2)C1=O (stereo unspecified)	–	–
CCOc1ccc(C(=O)N2CCC3(CC2)NC(=O)c2cc(C)ccc2N3CC)cc1	–	–
O=C(O)CCN=C(NS(=O)(=O)c1ccccc1)c1ccccc1	–	–
Cc1cc(C)cc(OCC(=O)N2N=C(c3ccc(Cl)cc3)CC2(O)C(F)(F)F)c1 (stereo unspecified)	–	90.0
Cc1nc(C)c(Cc2ccc(Cl)cc2)c(N2CCN(C(=O)C3CC3)CC2)n1	–	–
COC(=O)C(CCSC)NC(=O)C(CC(C)C)NC(=O)c1cccnc1SC (stereo unspecified)	–	·
CCCCCCOc1ccc(C2C(=O)N(C3CCCCC3)CC(=O)N2C2CC2)cc1 (stereo unspecified)	–	–
Brc1ccc2c(c1)[C@@H]1C=CC[C@@H]1[C@H](c1ccncc1)N2	·	–
Cc1ccc(C(=O)NCCC2CCN(C(=O)c3ccc(F)cc3)CC2)cc1	–	–
Cc1cc(C(=O)Nc2nnc(-c3ccno3)o2)no1	–	–
SMILES	Pf apPOL inh	mHTT-CaM PPI inh
COc1cc(NC(=O)c2ccccc2)c(OC)cc1NC(=O)COc1ccccc1	–	59
COc1ccc(OC)c(NC(=O)C2CCc3sc(C(=O)N4CCCC4)cc3C2)c1 (stereo unspecified)	–	–
Cc1ccc(N2NC(=O)/C(=C\c3ccc(O)c([N+](=O)[O-])c3)C2=O)cc1Cl	–	–
O=C(NCc1cc(F)ccc1F)C1CCc2nc(N3CCOCC3)ncc2C1 (stereo unspecified)	–	–
O=C(NCCNc1ccc(Nc2ccccn2)nn1)Nc1ccc(F)c(Cl)c1	–	100
O=[N+]([O-])c1ccc(OC2=C(c3ccccc3)N3CCN=C3S2)cc1	–	–
Cc1cc(Cl)cc2c3c([nH]c12)CCC(NC(=O)C1CCCC1)C3 (stereo unspecified)	–	–
CC(C)C(=O)Nc1ccc(NC(=O)c2ccc(Cl)cc2)cc1	–	–
COCCCNC(=O)C1CCN(c2cnn(Cc3ccccc3)c(=O)c2)CC1	–	–
CC(C)c1cc(C2CCCN2C(=O)Nc2cccc(Cl)c2)on1 (stereo unspecified)	–	–
CC(C)(C)N=C1Nc2ccccc2NC12CCCN(C(=O)c1cccc(F)c1)C2 (stereo unspecified)	–	–
COc1ccc(-c2nnc(C)c(NCc3ccccc3)n2)cc1	–	–
CCN(CC)S(=O)(=O)N1CCCC(C(=O)NCCc2ccc(Cl)cc2)C1 (stereo unspecified)	–	–
O=c1c2ccccc2c(-c2ccc(F)cc2)nn1-c1cc(N2CCOCC2)ccc1[N+](=O)[O-]	–	–
O=C(Nc1nc(-c2ccccn2)cs1)c1ccc(S(=O)(=O)N2CCc3ccccc32)cc1	–	97
CN(C)C(=O)NC(Nc1cccc([N+](=O)[O-])c1)C(Cl)(Cl)Cl (stereo unspecified)	–	–
O=C(c1ccc2c(c1)CC(=O)N2Cc1ccccc1)N1CCCCC1	–	–
O=C(NCc1ccco1)Nc1ccc2snnc2c1	–	–
O=C(Nc1nc(-c2cc([N+](=O)[O-])cs2)cs1)c1cc(-c2ccco2)on1	–	–
Cc1ccc(C(=O)NN(C)C)o1	·	–
COc1ccc(C2CC(c3ccccc3Cl)Nc3nc(N)nn32)cc1 (stereo unspecified)	–	–
COc1ccc2c(c1)c1c3n2CCNC3CCC1 (stereo unspecified)	–	–
COCC(=O)Nc1cc(OC)ccc1OC	–	–
Clc1cccc(CN2CCc3nc(N4CCN(c5ncccn5)CC4)ncc3C2)c1	–	100

Source: PubChem BioAssay
